# About 83,000 compounds went through this panel and 20% of them were active in at least one assay; those are over-represented in the sample as a whole.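 Treatment: one concentration, 48 hours, 96-well format. Scoring: percent growth, with anything below 10 considered active.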 The source made the active and inactive calls.
# Tested on: LOX IMVI melanoma
# Experiment: NCI-60 one-dose screen, 48 h (100 = growth as untreated, 0 = no growth, -100 = all killed)
# Conditions: 10 µM unless noted
row,SMILES,growth
1,COc1ccc(/C=C/C(c2cc(OC)c(OC)c(OC)c2)n2cncn2)cc1O (stereo not drawn),50.9% (inactive)
2,COc1ccc(-c2cn(Cc3cc4ccccc4s3)nn2)cc1OCCN1CCCCC1,48.9% (inactive)
3,COc1ccc(-c2nc3c(c(-c4ccc(Cl)cc4)nn3-c3ccccc3)c(-c3ccccc3)c2C#N)cc1,101% (inactive)
4,COc1ccc2c(c1)CC[C@@H]1[C@@H]2CC[C@]2(C)C3C(=CC(COC(C)=O)C4C(=O)N(c5ccc(Cl)cc5)C(=O)C43)C[C@@H]12 (stereo partly drawn),94% (inactive)
5,COc1cc(/C=C/C(=O)N2CCN(C(=O)c3cc(OC)c(OC)c(OC)c3)CC2)ccc1OCCCOc1cc2c(cc1OC)C(=O)N1CCC[C@H]1C=N2,1.38% (active)
6,CSc1nc2ccc(C)cc2cc1/C=C1/C=C(c2ccccc2)NC1=O,45.3% (inactive)
7,Cc1ccc2c(c1)sc1nc(-c3c[nH]c4ccccc34)c(Nc3ccccc3)n12,96.3% (inactive)
8,N=C(N)c1ccc(-c2ccc(-c3ccccc3)o2)o1,14.3% (inactive)
9,CN1C(=O)N2CN3CCCN(C3)CN3C(=S)NC1C23 (stereo not drawn),98.7% (inactive)
10,Clc1ccc(-c2cc(-c3ccccc3)nc(N3CCN(CCCNc4ccnc5cc(Cl)ccc45)CC3)n2)cc1,-95.5% (active)
11,COc1cc(/C=C/c2cc(/C=C/c3ccc(O)c(OC)c3)n(C(=O)Nc3ccc(Cl)cc3)n2)ccc1O,3.04% (active)
12,N#Cc1c(-c2ccccc2)nc2c(c(-c3ccc(Cl)cc3)nn2-c2ccccc2)c1-c1ccc([N+](=O)[O-])cc1,94.7% (inactive)
13,COc1ccc(Oc2ccc(/C=C/C(=O)c3cc4ccccc4oc3=O)cc2)cc1,70.7% (inactive)
14,O=[N+]([O-])c1c(O)c(Cl)cc(Cl)c1Cl,94.2% (inactive)
15,O=S(O)c1cc(Cl)cc(Cl)c1OCc1ccccc1,108% (inactive)
16,Cc1oc(-c2ccc(Cl)cc2)nc1C1=NN(C(=O)c2ccncc2)C(c2ccccc2)C1 (stereo not drawn),92.7% (inactive)
17,CS(=O)(=O)c1ccc(-c2nc3ccccc3n2CC(=O)N/N=C/c2ccccc2)cc1,107% (inactive)
18,CCCn1c(=S)sc2c(NNC(C)=O)nc(C)nc21,87% (inactive)
19,N#CSc1c[nH]c2ccc(/C=C/C(=O)/C=C(O)/C=C/c3ccc4[nH]cc(SC#N)c4c3)cc12,-75.8% (active)
20,Fc1cccc(-c2nc(-c3c[nH]c4ncccc34)cs2)c1,74.3% [100 µM] (inactive)

row,SMILES,growth
1,COc1ccc(Oc2ccc(/C=C/C(=O)c3ccc(OC)c(OC)c3)cc2)cc1,53.7% (inactive)
2,CCCCn1c(NC(C)=O)c(S(=O)(=O)c2ccccc2)c2nc3ccccc3nc21,101% (inactive)
3,COc1cc(O)c2c(=O)c3c(CC=C(C)C)cc(OC)c(O)c3oc2c1,40.3% (inactive)
4,CC12OC(CC(O)C1O)n1c3ccccc3c3c4c(c5c6ccccc6n2c5c31)C(=O)N(CCN1CCCC1)C4=O (stereo not drawn),-2.77% (active)
5,C=C1CC[C@@H]2C(C)(C)[C@H](O)CC[C@@]2(C)[C@@H]1COc1ccc2ccc(=O)oc2c1,36.5% (inactive)
6,COc1c2c(cc3c1C(=O)N[C@@H]1[C@@H](O)[C@@H](O)[C@H](O)C[C@@H]31)OCCO2,101% (inactive)
7,C=C1C(=O)O[C@H]2[C@H]1CC/C(COC(=O)NCc1ccc(Cn3c(=O)sn(-c4ccccc4)c3=O)cc1)=C\CC[C@@]1(C)O[C@@H]21,6.38% (active)
8,Cc1nc2sc(C(=O)Nc3ccccn3)c(N)c2cc1C(C)O (stereo not drawn),67.1% (inactive)
9,c1cc(OCCN2CCCC2)ccc1CNc1ccc2nc(CCC3CCCCC3)[nH]c2c1,-78.5% (active)
10,Cc1nc([P+](c2ccccc2)(c2ccccc2)c2ccccc2)c(N2CCCCC2)o1,24.5% (inactive)
11,COc1cc(/C=N/NC(=O)c2ccc(-n3cc(-c4ccccc4)nn3)cc2)cc(OC)c1OC,36.3% (inactive)
12,C=CN(C(=O)N1CCN(c2cc3c(cc2F)c(=O)c(C(=O)O)cn3C2CC2)CC1)c1nc(-c2ccc(Cl)cc2)cs1,28.6% (inactive)
13,COc1ccccc1/C=C/C(=O)Nc1ccc(F)cc1,100% (inactive)
14,CC(C)c1ccc2c(c1)CC[C@H]1[C@](C)(C(=O)OCC#CCN3CCCC3)CCC[C@]21C,91.1% (inactive)
15,COc1ccc2c(O)c(/C=C3\N=Nc4ncccc43)oc2c1C[C@@H]1CCNC[C@H]1F,-93% (active)
16,c1ccc2cc(Cn3cc(CSc4nc5ccccc5s4)nn3)ccc2c1,98.8% (inactive)
17,COCC(=O)Oc1cc(-c2ccc(C)cc2C)c(OC(=O)COC)c(-c2ccc(C)cc2C)c1,35.6% (inactive)
18,Cc1nc2ccccc2c(/C=C/c2ccc(F)cc2)c1C(=O)/C=C/c1ccccc1,-82.5% (active)
19,O=C1C=C(SCCO)C(=O)c2ccccc21,-57.5% (active)

# Tested on: SK-MEL-28 melanoma
# Experiment: as above
# Conditions: 10 µM unless noted
row,SMILES,growth
1,COc1ccc(/C=C/C(c2cc(OC)c(OC)c(OC)c2)n2cncn2)cc1O (stereo not drawn),59.1% (inactive)
2,COc1ccc(-c2cn(Cc3cc4ccccc4s3)nn2)cc1OCCN1CCCCC1,75.8% (inactive)
3,COc1ccc(-c2nc3c(c(-c4ccc(Cl)cc4)nn3-c3ccccc3)c(-c3ccccc3)c2C#N)cc1,108% (inactive)
4,COc1ccc2c(c1)CC[C@@H]1[C@@H]2CC[C@]2(C)C3C(=CC(COC(C)=O)C4C(=O)N(c5ccc(Cl)cc5)C(=O)C43)C[C@@H]12 (stereo partly drawn),106% (inactive)
5,COc1cc(/C=C/C(=O)N2CCN(C(=O)c3cc(OC)c(OC)c(OC)c3)CC2)ccc1OCCCOc1cc2c(cc1OC)C(=O)N1CCC[C@H]1C=N2,-47.3% (active)
6,CSc1nc2ccc(C)cc2cc1/C=C1/C=C(c2ccccc2)NC1=O,79.1% (inactive)
7,Cc1ccc2c(c1)sc1nc(-c3c[nH]c4ccccc34)c(Nc3ccccc3)n12,110% (inactive)
8,N=C(N)c1ccc(-c2ccc(-c3ccccc3)o2)o1,69.1% (inactive)
9,CN1C(=O)N2CN3CCCN(C3)CN3C(=S)NC1C23 (stereo not drawn),119% (inactive)
10,Clc1ccc(-c2cc(-c3ccccc3)nc(N3CCN(CCCNc4ccnc5cc(Cl)ccc45)CC3)n2)cc1,-37.5% (active)
11,COc1cc(/C=C/c2cc(/C=C/c3ccc(O)c(OC)c3)n(C(=O)Nc3ccc(Cl)cc3)n2)ccc1O,12.7% (inactive)
12,N#Cc1c(-c2ccccc2)nc2c(c(-c3ccc(Cl)cc3)nn2-c2ccccc2)c1-c1ccc([N+](=O)[O-])cc1,102% (inactive)
13,COc1ccc(Oc2ccc(/C=C/C(=O)c3cc4ccccc4oc3=O)cc2)cc1,98.6% (inactive)
14,O=[N+]([O-])c1c(O)c(Cl)cc(Cl)c1Cl,109% (inactive)
15,O=S(O)c1cc(Cl)cc(Cl)c1OCc1ccccc1,105% (inactive)
16,Cc1oc(-c2ccc(Cl)cc2)nc1C1=NN(C(=O)c2ccncc2)C(c2ccccc2)C1 (stereo not drawn),89.7% (inactive)
17,CS(=O)(=O)c1ccc(-c2nc3ccccc3n2CC(=O)N/N=C/c2ccccc2)cc1,103% (inactive)
18,CCCn1c(=S)sc2c(NNC(C)=O)nc(C)nc21,141% (inactive)
19,N#CSc1c[nH]c2ccc(/C=C/C(=O)/C=C(O)/C=C/c3ccc4[nH]cc(SC#N)c4c3)cc12,31.8% (inactive)
20,Fc1cccc(-c2nc(-c3c[nH]c4ncccc34)cs2)c1,89.2% [100 µM] (inactive)

row,SMILES,growth
1,COc1ccc(Oc2ccc(/C=C/C(=O)c3ccc(OC)c(OC)c3)cc2)cc1,93.7% (inactive)
2,CCCCn1c(NC(C)=O)c(S(=O)(=O)c2ccccc2)c2nc3ccccc3nc21,122% (inactive)
3,COc1cc(O)c2c(=O)c3c(CC=C(C)C)cc(OC)c(O)c3oc2c1,63% (inactive)
4,CC12OC(CC(O)C1O)n1c3ccccc3c3c4c(c5c6ccccc6n2c5c31)C(=O)N(CCN1CCCC1)C4=O (stereo not drawn),63% (inactive)
5,C=C1CC[C@@H]2C(C)(C)[C@H](O)CC[C@@]2(C)[C@@H]1COc1ccc2ccc(=O)oc2c1,73.6% (inactive)
6,COc1c2c(cc3c1C(=O)N[C@@H]1[C@@H](O)[C@@H](O)[C@H](O)C[C@@H]31)OCCO2,106% (inactive)
7,C=C1C(=O)O[C@H]2[C@H]1CC/C(COC(=O)NCc1ccc(Cn3c(=O)sn(-c4ccccc4)c3=O)cc1)=C\CC[C@@]1(C)O[C@@H]21,47% (inactive)
8,Cc1nc2sc(C(=O)Nc3ccccn3)c(N)c2cc1C(C)O (stereo not drawn),67.4% (inactive)
9,c1cc(OCCN2CCCC2)ccc1CNc1ccc2nc(CCC3CCCCC3)[nH]c2c1,-85.3% (active)
10,Cc1nc([P+](c2ccccc2)(c2ccccc2)c2ccccc2)c(N2CCCCC2)o1,34.3% (inactive)
11,COc1cc(/C=N/NC(=O)c2ccc(-n3cc(-c4ccccc4)nn3)cc2)cc(OC)c1OC,53.3% (inactive)
12,C=CN(C(=O)N1CCN(c2cc3c(cc2F)c(=O)c(C(=O)O)cn3C2CC2)CC1)c1nc(-c2ccc(Cl)cc2)cs1,62% (inactive)
13,COc1ccccc1/C=C/C(=O)Nc1ccc(F)cc1,108% (inactive)
14,CC(C)c1ccc2c(c1)CC[C@H]1[C@](C)(C(=O)OCC#CCN3CCCC3)CCC[C@]21C,76% (inactive)
15,COc1ccc2c(O)c(/C=C3\N=Nc4ncccc43)oc2c1C[C@@H]1CCNC[C@H]1F,5.44% (active)
16,c1ccc2cc(Cn3cc(CSc4nc5ccccc5s4)nn3)ccc2c1,102% (inactive)
17,COCC(=O)Oc1cc(-c2ccc(C)cc2C)c(OC(=O)COC)c(-c2ccc(C)cc2C)c1,87.9% (inactive)
18,Cc1nc2ccccc2c(/C=C/c2ccc(F)cc2)c1C(=O)/C=C/c1ccccc1,19.4% (inactive)
19,O=C1C=C(SCCO)C(=O)c2ccccc21,42.9% (inactive)
